From the supplement of paper PMC10849652
Of roughly 7,900 targets only a part is listed; those with a hit were picked by preference. About 0.6% of all pairs of compound and target were hits.

Compound: C1=CC=C(C=C1)[C@H](COC2=CC3=C(C=C2)NC(=O)N3)NC(=O)C4=CC=CN(C4=O)CC5=CC(=C(C=C5)F)F
Assay: log2 fold change, soluble protein after heating vs DMSO (PISA); higher = thermal stabilisation; K562 cells, 10 uM, 30 min; active = over 0.2 and 3.5 SD of the protein, either way, in both replicates (recomputed)
In short: (§1)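 Aliquots of K562 cells (2×10^6 cells/mL) treated with 10 μM compound for 30 min were heated for 3 min over 48°C-58°C. After pooling and extraction in PBS with 0.5% NP-40 at 4°C, soluble protein from a 21,000xg, 90 min spin was quantified by TMTpro 16plex LC-MS/MS with channel sums equalised. Thermal stability is expressed against control samples, from duplicates, as a log2 fold change.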

Sequence of UniProt O95159 (O95159 whole entry, looked up): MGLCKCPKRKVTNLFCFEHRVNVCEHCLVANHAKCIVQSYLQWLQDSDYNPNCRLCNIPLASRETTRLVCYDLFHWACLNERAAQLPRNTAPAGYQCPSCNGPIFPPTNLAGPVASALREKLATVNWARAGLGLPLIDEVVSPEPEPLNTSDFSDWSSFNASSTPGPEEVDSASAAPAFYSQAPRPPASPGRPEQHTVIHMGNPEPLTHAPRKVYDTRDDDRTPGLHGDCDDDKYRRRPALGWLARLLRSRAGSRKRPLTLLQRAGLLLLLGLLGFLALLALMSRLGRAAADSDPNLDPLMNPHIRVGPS
Sequence of UniProt O95218 (O95218 whole entry, looked up): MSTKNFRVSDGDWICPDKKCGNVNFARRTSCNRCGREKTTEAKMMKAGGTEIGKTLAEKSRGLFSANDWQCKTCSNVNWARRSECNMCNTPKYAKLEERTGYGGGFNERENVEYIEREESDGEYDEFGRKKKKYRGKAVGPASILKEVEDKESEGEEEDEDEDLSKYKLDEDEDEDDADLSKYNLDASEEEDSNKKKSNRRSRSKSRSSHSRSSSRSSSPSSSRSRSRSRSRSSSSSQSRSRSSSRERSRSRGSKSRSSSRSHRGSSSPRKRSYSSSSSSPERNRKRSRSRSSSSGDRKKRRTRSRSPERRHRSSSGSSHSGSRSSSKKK
Sequence of UniProt O43264 (O43264 whole entry, looked up): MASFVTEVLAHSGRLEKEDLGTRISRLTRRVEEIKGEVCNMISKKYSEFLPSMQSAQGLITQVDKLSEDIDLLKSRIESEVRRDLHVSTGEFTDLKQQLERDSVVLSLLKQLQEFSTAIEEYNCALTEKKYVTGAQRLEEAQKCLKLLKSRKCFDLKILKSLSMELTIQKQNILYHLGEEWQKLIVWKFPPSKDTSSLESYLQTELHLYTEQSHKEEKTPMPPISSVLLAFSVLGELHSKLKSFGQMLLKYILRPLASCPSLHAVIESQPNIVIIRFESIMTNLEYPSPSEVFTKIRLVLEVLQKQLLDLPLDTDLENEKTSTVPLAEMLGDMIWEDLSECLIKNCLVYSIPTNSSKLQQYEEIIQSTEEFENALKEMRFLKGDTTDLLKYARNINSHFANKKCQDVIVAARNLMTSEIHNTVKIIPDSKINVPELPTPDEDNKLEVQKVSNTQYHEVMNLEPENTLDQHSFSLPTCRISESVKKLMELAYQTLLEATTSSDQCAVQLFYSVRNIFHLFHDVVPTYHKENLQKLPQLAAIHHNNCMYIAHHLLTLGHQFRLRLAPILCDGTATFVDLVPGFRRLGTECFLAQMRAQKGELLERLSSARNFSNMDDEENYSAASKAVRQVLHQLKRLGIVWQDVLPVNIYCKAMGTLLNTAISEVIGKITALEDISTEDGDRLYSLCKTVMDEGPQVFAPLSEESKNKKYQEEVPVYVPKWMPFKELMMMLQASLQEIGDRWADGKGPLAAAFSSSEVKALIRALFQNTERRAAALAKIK
Sequence of UniProt P67809 (P67809 whole entry, looked up): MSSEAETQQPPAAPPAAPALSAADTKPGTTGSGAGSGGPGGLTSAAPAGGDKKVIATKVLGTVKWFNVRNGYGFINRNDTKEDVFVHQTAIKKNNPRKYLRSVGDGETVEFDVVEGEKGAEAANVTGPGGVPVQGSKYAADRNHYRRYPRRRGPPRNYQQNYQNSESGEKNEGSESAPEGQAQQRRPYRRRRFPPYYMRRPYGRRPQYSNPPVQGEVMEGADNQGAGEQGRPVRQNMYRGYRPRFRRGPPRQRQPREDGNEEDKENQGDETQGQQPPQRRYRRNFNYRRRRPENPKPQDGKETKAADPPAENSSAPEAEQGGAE
Sequence of UniProt Q8N5P1 (Q8N5P1 whole entry, looked up): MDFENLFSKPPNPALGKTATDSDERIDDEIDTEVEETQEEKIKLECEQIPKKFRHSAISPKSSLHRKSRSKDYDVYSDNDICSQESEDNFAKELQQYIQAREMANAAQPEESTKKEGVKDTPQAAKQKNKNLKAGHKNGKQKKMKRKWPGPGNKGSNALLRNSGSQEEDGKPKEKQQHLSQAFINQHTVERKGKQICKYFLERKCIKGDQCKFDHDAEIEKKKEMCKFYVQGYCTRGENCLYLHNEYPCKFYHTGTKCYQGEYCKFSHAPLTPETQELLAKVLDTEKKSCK
Sequence of UniProt Q8NB15 (Q8NB15 whole entry, looked up): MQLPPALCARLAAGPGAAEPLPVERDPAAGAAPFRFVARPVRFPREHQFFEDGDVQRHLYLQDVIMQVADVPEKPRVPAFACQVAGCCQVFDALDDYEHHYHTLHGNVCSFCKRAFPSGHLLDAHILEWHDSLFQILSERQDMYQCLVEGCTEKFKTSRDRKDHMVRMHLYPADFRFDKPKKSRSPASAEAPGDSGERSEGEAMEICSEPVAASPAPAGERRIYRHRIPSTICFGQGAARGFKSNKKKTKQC
Sequence of UniProt Q96NC0 (Q96NC0 whole entry, looked up): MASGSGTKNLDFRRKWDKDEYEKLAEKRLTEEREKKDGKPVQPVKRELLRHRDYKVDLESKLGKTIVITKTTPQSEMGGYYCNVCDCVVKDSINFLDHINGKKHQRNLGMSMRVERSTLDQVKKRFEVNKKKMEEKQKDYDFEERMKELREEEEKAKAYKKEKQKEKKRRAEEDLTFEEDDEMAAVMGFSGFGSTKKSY
Sequence of UniProt P49750 (P49750 whole entry, looked up): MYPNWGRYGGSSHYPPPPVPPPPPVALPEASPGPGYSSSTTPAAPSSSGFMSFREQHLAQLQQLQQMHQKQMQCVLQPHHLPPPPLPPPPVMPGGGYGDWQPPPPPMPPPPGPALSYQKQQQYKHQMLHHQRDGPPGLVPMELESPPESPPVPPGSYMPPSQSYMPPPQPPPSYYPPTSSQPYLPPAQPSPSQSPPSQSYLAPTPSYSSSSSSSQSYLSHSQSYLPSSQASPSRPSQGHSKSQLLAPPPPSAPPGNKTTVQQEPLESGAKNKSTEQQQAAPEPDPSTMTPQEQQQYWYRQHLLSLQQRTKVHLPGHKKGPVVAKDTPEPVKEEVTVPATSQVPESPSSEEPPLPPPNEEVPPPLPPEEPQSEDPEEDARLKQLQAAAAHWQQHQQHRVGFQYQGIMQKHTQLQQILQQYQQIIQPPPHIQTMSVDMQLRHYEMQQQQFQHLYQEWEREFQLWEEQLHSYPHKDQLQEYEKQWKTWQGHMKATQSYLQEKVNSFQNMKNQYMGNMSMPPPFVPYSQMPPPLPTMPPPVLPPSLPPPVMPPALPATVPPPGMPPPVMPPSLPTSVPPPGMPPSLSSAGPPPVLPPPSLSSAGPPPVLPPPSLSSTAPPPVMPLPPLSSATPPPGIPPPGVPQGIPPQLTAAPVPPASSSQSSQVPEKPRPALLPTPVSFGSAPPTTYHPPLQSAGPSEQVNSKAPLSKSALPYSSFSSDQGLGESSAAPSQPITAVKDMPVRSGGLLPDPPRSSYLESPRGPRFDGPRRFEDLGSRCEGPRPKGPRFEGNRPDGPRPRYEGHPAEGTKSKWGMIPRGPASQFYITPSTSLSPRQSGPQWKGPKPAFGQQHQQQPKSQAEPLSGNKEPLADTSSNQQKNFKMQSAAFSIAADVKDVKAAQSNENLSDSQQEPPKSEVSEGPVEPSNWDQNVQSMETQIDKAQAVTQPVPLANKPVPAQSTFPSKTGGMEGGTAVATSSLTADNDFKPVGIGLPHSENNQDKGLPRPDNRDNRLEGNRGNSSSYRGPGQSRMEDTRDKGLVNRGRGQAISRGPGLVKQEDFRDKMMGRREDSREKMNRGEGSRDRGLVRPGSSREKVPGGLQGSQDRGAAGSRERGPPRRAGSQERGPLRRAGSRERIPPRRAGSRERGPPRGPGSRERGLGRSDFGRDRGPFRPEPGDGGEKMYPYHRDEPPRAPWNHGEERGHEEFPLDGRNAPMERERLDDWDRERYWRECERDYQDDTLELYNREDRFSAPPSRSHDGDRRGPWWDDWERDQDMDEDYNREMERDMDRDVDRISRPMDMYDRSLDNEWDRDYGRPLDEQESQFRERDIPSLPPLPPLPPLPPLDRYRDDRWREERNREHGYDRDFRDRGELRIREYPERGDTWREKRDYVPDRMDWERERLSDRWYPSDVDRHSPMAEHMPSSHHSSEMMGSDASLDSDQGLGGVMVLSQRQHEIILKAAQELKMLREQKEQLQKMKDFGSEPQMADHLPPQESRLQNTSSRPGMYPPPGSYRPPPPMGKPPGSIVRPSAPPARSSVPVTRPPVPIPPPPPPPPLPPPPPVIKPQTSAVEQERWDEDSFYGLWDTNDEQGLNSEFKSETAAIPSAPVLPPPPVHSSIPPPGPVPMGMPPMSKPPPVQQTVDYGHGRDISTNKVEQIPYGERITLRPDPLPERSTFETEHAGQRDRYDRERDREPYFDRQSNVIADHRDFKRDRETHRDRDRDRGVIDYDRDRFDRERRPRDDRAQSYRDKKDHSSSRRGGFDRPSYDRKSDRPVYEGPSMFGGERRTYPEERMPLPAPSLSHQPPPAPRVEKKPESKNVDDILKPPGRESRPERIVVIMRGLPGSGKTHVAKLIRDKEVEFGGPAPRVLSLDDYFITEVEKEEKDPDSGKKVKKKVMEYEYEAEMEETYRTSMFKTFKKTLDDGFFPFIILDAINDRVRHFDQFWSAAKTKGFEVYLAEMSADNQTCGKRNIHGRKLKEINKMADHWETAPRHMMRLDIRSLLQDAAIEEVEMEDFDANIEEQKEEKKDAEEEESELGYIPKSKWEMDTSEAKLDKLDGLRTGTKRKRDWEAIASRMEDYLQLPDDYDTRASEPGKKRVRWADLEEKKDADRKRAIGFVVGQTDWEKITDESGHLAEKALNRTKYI
Sequence of UniProt Q96EC8 (Q96EC8 whole entry, looked up): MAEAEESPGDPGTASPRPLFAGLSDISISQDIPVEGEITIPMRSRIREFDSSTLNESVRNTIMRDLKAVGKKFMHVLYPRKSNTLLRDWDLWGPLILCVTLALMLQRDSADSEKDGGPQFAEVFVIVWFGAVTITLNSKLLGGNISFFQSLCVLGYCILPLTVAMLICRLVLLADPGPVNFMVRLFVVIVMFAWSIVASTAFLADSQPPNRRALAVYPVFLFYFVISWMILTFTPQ
Sequence of UniProt P62699 (P62699 whole entry, looked up): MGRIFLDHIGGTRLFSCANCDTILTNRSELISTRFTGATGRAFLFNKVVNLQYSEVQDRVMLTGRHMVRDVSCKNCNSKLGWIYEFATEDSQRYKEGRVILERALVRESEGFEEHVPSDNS

| Target | log2 fold change |
| --- | --- |
| YIPF4 (UniProt Q9BSR8) | -0.027 (inactive) |
| ZBTB17 isoform 2 (UniProt Q13105) | -0.08 (inactive) |
| ZC3H18 (UniProt Q86VM9) | 0.032 (inactive) |
| YPEL5 (UniProt P62699) | -0.066 (inactive) |
| ZC3HC1 (UniProt Q86WB0) | -0.091 (inactive) |
| ZMYM3 (UniProt Q14202) | -0.03 (inactive) |
| YWHAZ (UniProt P63104) | -0.012 (inactive) |
| ZDHHC20 (UniProt Q5W0Z9) | -0.023 (inactive) |
| ZRANB2 (UniProt O95218) | -0.002 (inactive) |
| ZFAND6 (UniProt Q6FIF0) | 0 (inactive) |
| YWHAZ (UniProt E7ESK7) | 0.066 (inactive) |
| ZMYM1 (UniProt Q5SVZ6) | 0.077 (inactive) |
| ZNF239 (UniProt Q16600) | -0.17 (inactive) |
| YAE1 (UniProt Q9NRH1) | -0.021 (inactive) |
| YWHAQ (UniProt P27348) | -0.031 (inactive) |
| ZW10 (UniProt O43264) | -0.044 (inactive) |
| YES1 (UniProt P07947) | 0.025 (inactive) |
| YOD1 (UniProt Q5VVQ6) | -0.071 (inactive) |

| Target | log2 fold change |
| --- | --- |
| ZNF579 (UniProt Q8NAF0) | 0.05 (inactive) |
| ZNF609 (UniProt O15014) | 0.035 (inactive) |
| YIPF6 (UniProt Q96EC8) | 0.062 (inactive) |
| YWHAB (UniProt P31946) | -0.024 (inactive) |
| ZFPL1 (UniProt O95159) | 0.09 (inactive) |
| YY1 (UniProt P25490) | 0.013 (inactive) |
| ZNF217 (UniProt O75362) | -0.017 (inactive) |
| ZNF511 isoform 1 (UniProt Q8NB15) | -0.015 (inactive) |
| ZNF277 (UniProt Q9NRM2) | -0.134 (inactive) |
| ZCCHC9 (UniProt Q8N567) | 0.173 (inactive) |
| YLPM1 (UniProt P49750) | -0.092 (inactive) |
| ZEB2 (UniProt O60315) | -0.125 (inactive) |
| ZC3H8 (UniProt Q8N5P1) | 0.095 (inactive) |
| ZDHHC8 isoform 3 (UniProt Q9ULC8) | 0.105 (inactive) |
| ZBTB21 (UniProt Q9ULJ3) | -0.215 (inactive) |
| ZMAT2 (UniProt Q96NC0) | 0.029 (inactive) |
| YBX1 (UniProt P67809) | 0.105 (inactive) |

Compound: CC1=C(SC2=C1C(=N[C@H](C3=NN=C(N32)C)CC(=O)N)C4=CC=C(C=C4)Cl)C
Assay: as above
In short: as §1

| Target | log2 fold change |
| --- | --- |
| YIPF4 (UniProt Q9BSR8) | 0.001 (inactive) |
| ZC3H18 (UniProt Q86VM9) | -0.031 (inactive) |
| YPEL5 (UniProt P62699) | 0.044 (inactive) |
| ZC3HC1 (UniProt Q86WB0) | 0.07 (inactive) |
| ZMYM3 (UniProt Q14202) | 0.055 (inactive) |
| YWHAZ (UniProt P63104) | 0.035 (inactive) |
| ZDHHC20 (UniProt Q5W0Z9) | -0.001 (inactive) |
| ZRANB2 (UniProt O95218) | -0.073 (inactive) |
| ZNF512 (UniProt Q96ME7) | -0.117 (inactive) |
| ZFAND6 (UniProt Q6FIF0) | -0.015 (inactive) |
| YWHAZ (UniProt E7ESK7) | 0.009 (inactive) |
| ZMYM1 (UniProt Q5SVZ6) | 0.082 (inactive) |
| ZNF239 (UniProt Q16600) | -0.151 (inactive) |
| YAE1 (UniProt Q9NRH1) | -0.111 (inactive) |
| YWHAQ (UniProt P27348) | 0.009 (inactive) |
| ZW10 (UniProt O43264) | 0.044 (inactive) |
| YES1 (UniProt P07947) | -0.056 (inactive) |

| Target | log2 fold change |
| --- | --- |
| YOD1 (UniProt Q5VVQ6) | 0.035 (inactive) |
| ZNF579 (UniProt Q8NAF0) | -0.074 (inactive) |
| ZNF609 (UniProt O15014) | -0.008 (inactive) |
| YIPF6 (UniProt Q96EC8) | -0.04 (inactive) |
| YWHAB (UniProt P31946) | 0.024 (inactive) |
| ZFPL1 (UniProt O95159) | 0.084 (inactive) |
| YY1 (UniProt P25490) | -0.006 (inactive) |
| ZNF217 (UniProt O75362) | 0.048 (inactive) |
| ZNF511 isoform 1 (UniProt Q8NB15) | -0.128 (inactive) |
| ZNF277 (UniProt Q9NRM2) | 0.028 (inactive) |
| ZCCHC9 (UniProt Q8N567) | -0.074 (inactive) |
| YLPM1 (UniProt P49750) | 0.11 (inactive) |
| ZC3H8 (UniProt Q8N5P1) | -0.089 (inactive) |
| ZBTB21 (UniProt Q9ULJ3) | -0.152 (inactive) |
| ZMAT2 (UniProt Q96NC0) | -0.025 (inactive) |
| YBX1 (UniProt P67809) | -0.228 (inactive) |
| ZDHHC7 isoform 2 (UniProt Q9NXF8) | 0.088 (inactive) |

Compound: CC1=C2C(=CC=C1)N=C(N(C2=O)C3=CC=CC=C3C)CN4C=NC5=C(N=CN=C54)N
Assay: as above
In short: as §1

| Target | log2 fold change |
| --- | --- |
| YIPF4 (UniProt Q9BSR8) | -0.019 (inactive) |
| ZNF580 (UniProt Q9UK33) | -0.16 (inactive) |
| ZC3H18 (UniProt Q86VM9) | 0.035 (inactive) |
| YPEL5 (UniProt P62699) | 0.016 (inactive) |
| ZC3HC1 (UniProt Q86WB0) | 0.1 (inactive) |
| ZMYM3 (UniProt Q14202) | -0.02 (inactive) |
| YWHAZ (UniProt P63104) | -0.031 (inactive) |
| ZDHHC20 (UniProt Q5W0Z9) | -0.047 (inactive) |
| ZRANB2 (UniProt O95218) | -0.07 (inactive) |
| ZFAND6 (UniProt Q6FIF0) | 0.042 (inactive) |
| ZMYM1 (UniProt Q5SVZ6) | -0.144 (inactive) |
| ZNF239 (UniProt Q16600) | -0.06 (inactive) |
| YAE1 (UniProt Q9NRH1) | 0.016 (inactive) |
| YWHAQ (UniProt P27348) | -0.152 (inactive) |
| ZW10 (UniProt O43264) | 0.018 (inactive) |
| ZCCHC17 (UniProt Q9NP64) | -0.124 (inactive) |
| YES1 (UniProt P07947) | 0.126 (inactive) |
| YOD1 (UniProt Q5VVQ6) | 0.063 (inactive) |

| Target | log2 fold change |
| --- | --- |
| ZNF579 (UniProt Q8NAF0) | -0.025 (inactive) |
| ZNF609 (UniProt O15014) | 0.148 (inactive) |
| YIPF6 (UniProt Q96EC8) | 0.114 (inactive) |
| YWHAB (UniProt P31946) | -0.01 (inactive) |
| ZFPL1 (UniProt O95159) | 0.063 (inactive) |
| YY1 (UniProt P25490) | -0.033 (inactive) |
| ZNF217 (UniProt O75362) | 0.163 (inactive) |
| ZNF511 isoform 1 (UniProt Q8NB15) | 0.064 (inactive) |
| ZNF277 (UniProt Q9NRM2) | -0.007 (inactive) |
| ZCCHC9 (UniProt Q8N567) | -0.202 (inactive) |
| YLPM1 (UniProt P49750) | 0.104 (inactive) |
| ZEB2 (UniProt O60315) | 0.137 (inactive) |
| ZC3H8 (UniProt Q8N5P1) | -0.084 (inactive) |
| ZBTB21 (UniProt Q9ULJ3) | 0.058 (inactive) |
| ZMAT2 (UniProt Q96NC0) | -0.009 (inactive) |
| YBX1 (UniProt P67809) | -0.143 (inactive) |
| ZDHHC7 isoform 2 (UniProt Q9NXF8) | 0.131 (inactive) |
